Inconclusive results are not listed. A number with no mark means an inactive call. Active and inactive are the calls of the source. Calls come from the whole dose curve; as a rule, active = well fitted cell-killing curve with a large enough effect; inconclusive = small, poorly fitted or top-dose-only effect, or effect the other way; inactive = no such curve, though single readings can be large or run the other way.
Assay: Quantitative highthroughput screen to assess conditional lethalithy of NOMO1 cells grown in Human Plasma-Like Medium with dialyzed fetal bovine serum (HPLM+ds) (AID 1963878); note: nearly all actives have a fitted effect of over 35% in size
Conditions: NOMO1 AML cells in HPLM+ds, CellTiter-Glo viability, 48 h; series mostly up to 45.8 µM; viability: at the top concentration
Source text: Assay Provider: Jason Cantor Ph.D.
Department of Biochemistry
University of Wisconsin-Madison, Madison, WI, USA
Chemical screening studies have identified drug sensitivities across hundreds of cancer cell lines but most putative therapeutics fail to translate. Discovery and development of drug candidates in models that more accurately reflect nutrient levels in human blood is a major challenge. Here we performed high-throughput screens in conventional versus Human Plasma-Like Medium (HPLM) to identify compounds that were "missed" when screening using the artificial culture condition. Sets of conditional anticancer compounds spanned phases of clinical development and included non-oncology drugs were assessed. […] We also traced conditional phenotypes for several chemotherapeutics to availability of HPLM-specific metabolites and confirmed others for compounds whose reported targets are encoded by nonessential genes. Our findings establish generalizable strategies for exploiting conditional lethality in HPLM to reveal therapeutic candidates and mechanisms of action in cancer cells.
Described herein are the results of each viability screens against three cell lines: NOMO1 (an acute myeloid leukemia cell line); P12-Ichikawa (a T-cell acute lymphoblastic leukemia); and SEM (a B-cell ALL). Each assay was screened using 3 different cell culture media: homemade human plasma-Like medium with 10% dialyzed fetal bovine serum (HPLM+ds); RPMI1640 with 10% untreated FBS and 5mM glucose (RPMI+s); and RPMI1640 with 10% dialyzed fetal bovine serum and 5 mM glucose (RPMI+ds).
PROTOCOL TABLE (as described by Inglese J, Shamu CE and Guy RK. 2007)
SEQUENCE No. (e.g., 1, 2, 3, etc.); […] (e.g., Cells, Incubation, Reagent, etc.); VALUE and DESCRIPTION.
1; Cells; 5 uL; white, solid bottom 1536-well Greiner assay plate.
2; Compounds; 23 nL; Kalypsis pin tool (Wako USA) equipped with a 1536-well pin head to transfer to the assay plates.
3; Incubation; 48 hours; 37C incubation.
4; Reagent; 3 uL; CellTiter Glo (Promega).
5; Incubation; 5 min, room temperature
6; Detection; Luminescence, Viewlux PerkinElmer.
NOTES (numbers refer to Sequence numbers above)
1. Briefly, 5 ul of cell reagent was dispensed using a Multidrop Combi Dispenser. The NOMO1 and SEM cells were plated at 500 cells/well and the P12-Ichikawa line at 1000 cells/well.
2. After seeding the cells, 23 nL of MIPE 4.1 library compounds (in DMSO) were added to each plate using a Kalypsys 1536 Pintool dispenser. Bortezomib at final concentration of […] and DMSO were added to each plate as positive and negative controls respectively. For each screen, MIPE 4.1 compounds were added over an eleven-point concentration range […] in 3-fold dilutions.
3. Each plate was covered with a stainless steel gasketed lid to prevent evaporation and incubated for 48 hour at 37C, 95% relative humidity, and 5% CO2.
4-5. Three microliter CellTilter-GloTM luminescent substrate mix (Promega) reagent was added to the assay plate and incubated at room temperature for 5 min.
6. The luminescence signal was measured using a ViewLux (PerkinElmer) multiplate reader with a 2 second exposure time per plate. Data for each compound were normalized as percent viability such that measurements for DMSO and the empty well controls in each plate were defined as 100% and 0%, respectively.
Potency is the fitted concentration of half-maximal effect.

SMILES | viability | Potency
CC(C)[C@H](O)C(=O)N[C@@H](C)C(=O)N[C@@H]1C(=O)N(C)CCc2ccccc21 | 82.4% | –
Cc1ncc([N+](=O)[O-])n1CC(C)O (stereo not given) | 98.9% | –
Cc1cn[nH]c1 | – | 16.6 µM (active)
C[C@@H]1C(=O)O[C@H]2CC34[C@H]5C[C@@H](C(C)(C)C)C36[C@H](OC(=O)[C@@H]6O)O[C@@]4(C(=O)O5)[C@]21O (stereo not given in full) | 96.1% | –
CC(CCc1ccc(O)cc1)NCCc1ccc(O)c(O)c1 (stereo not given) | 80.9% | –
CN(CC=CC#CC(C)(C)C)Cc1cccc2ccccc12 | 102% | –
CC(C)(F)C[C@H](N[C@@H](c1ccc(-c2ccc(S(C)(=O)=O)cc2)cc1)C(F)(F)F)C(=O)NC1(C#N)CC1 | 92.9% | –
Nc1ccccc1NC(=O)c1ccc(CNC(=O)OCc2cccnc2)cc1 | – | 1.32 µM (active)
COc1cc2ncn(-c3cc(OCc4ccccc4S(C)(=O)=O)c(C#N)s3)c2cc1OC | 85.1% | –
CCCCc1nc2cc(C=CC(=O)NO)ccc2n1CCN(CC)CC | – | 4.69 µM (active)
Cc1c(Cn2c(C)nc3c(C(=O)O)cc(N4CCOCC4)cc32)cccc1C(F)(F)F | – | 26.4 µM (active)
CC(=O)Nc1cccc(-n2c(=O)n(C3CC3)c(=O)c3c(Nc4ccc(I)cc4F)n(C)c(=O)c(C)c32)c1 | – | 0.235 µM (active)
CNC[C@@H](O)[C@@H](O)[C@H](O)[C@H](O)CO | – | 0.526 µM (active)
Fc1cc(-c2cccc3ncc(-c4cnn(C5CCNCC5)c4)nc23)cc(F)c1CN1CCOCC1 | – | 3.32 µM (active)
NCCS(=O)(=O)O | 99.4% | –
COc1nc(N)nc2c1ncn2[C@@H]1O[C@H](CO)[C@@H](O)[C@@H]1O | 101% | –
O=c1n(CCCN2CCN(c3cccc(Cl)c3)CC2)nc2ccccn12 | 117% | –
CC(C)(Sc1cc(C(C)(C)C)c(O)c(C(C)(C)C)c1)Sc1cc(C(C)(C)C)c(O)c(C(C)(C)C)c1 | 98.5% | –
CC(=NNC(=S)N1CCC1)c1ccccn1 | – | 0.0047 µM (active)
CC(C)(C)c1cc(C(C)(C)C)c(NC(=O)c2c[nH]c3ccccc3c2=O)cc1O | 98.9% | –

SMILES | viability | Potency
CN1C(=O)C[C@H](C(=O)N[C@@H](Cc2cnc[nH]2)C(=O)N2CCC[C@@H]2C(N)=O)NC1=O | 94.9% | –
CCCCOc1c(C(=O)c2c(F)cc(C)cc2F)cnc2n[nH]cc12 | 71.2% | –
COc1ccc2c(c1)c(CC(=O)O)c(C)n2C(=O)c1ccc(Cl)cc1 | 103% | –
O=C1c2c(O)cccc2[C@@H]([C@@H]2O[C@H](CO)[C@@H](O)[C@H](O)[C@H]2O)c2cc(CO)cc(O)c21 | 94.6% | –
Clc1ccc2c(c1)C(N1CCNCC1)=Nc1ccccc1O2 | 95.4% | –
C[C@@H](c1ncncc1F)[C@](O)(Cn1cncn1)c1ccc(F)cc1F | 91.1% | –
CC1(C)S[C@H]2[C@H](NC(=O)[C@@H](N)c3ccc(O)cc3)C(=O)N2[C@@H]1C(=O)O | – | 5.26 µM (active)
Oc1ccc(C2CNCCc3c2cc(O)c(O)c3Cl)cc1 (stereo not given) | 117% | –
Cc1ccc(CN2CCNCC2)cc1NC(=O)CNc1ccc(F)c(F)c1 | 112% | –
Cc1nccn1CC1CCc2c(c3ccccc3n2C)C1=O (stereo not given) | 97.4% | –
O=C1c2c(O)cc(O)cc2OC(c2ccc(O)c(O)c2)C1O (stereo not given) | 106% | –
Cc1cccc(Nc2nc(N[C@@H]3CCCC[C@H]3N)ncc2C(N)=O)c1 | – | 0.935 µM (active)
CC(C)(C)[N+]([O-])=Cc1ccc(S(=O)(=O)O)cc1S(=O)(=O)O | 104% | –
COc1cc2c(Nc3ccc(Cl)c(Cl)c3F)ncnc2cc1OCC1C[C@@H]2CN(C)C[C@@H]2C1 (stereo not given in full) | – | 13.2 µM (active)
O=C(CCCN1CCC(O)(c2ccc(Cl)cc2)CC1)c1ccc(F)cc1 | 75.1% | –
Cc1ccc(NC(=O)c2cccc(N(C)C)c2)cc1NC(=O)c1ccc(O)cc1 | 96.1% | –
CN(C)CCCC1(c2ccc(F)cc2)OCc2cc(C#N)ccc21 (stereo not given) | 90.6% | –
Nc1nc(=O)n([C@H]2CSC(CO)O2)cc1F (stereo not given in full) | 97.6% | –
Cc1[nH]nc2ccc(-c3cncc(OC[C@@H](N)Cc4ccccc4)c3)cc12 | – | 1.66 µM (active)
COc1cc(C(=O)NC2CCN(C)CC2)ccc1Nc1ncc2c(n1)N(C1CCCC1)CCC(=O)N2C(C)C | – | 14.8 µM (active)
